Source: the supplement of paper PMC10849652
About 7,900 targets were measured; listed, in parts, are those with a hit and a random draw of the rest. About 0.6% of all pairs of compound and target were hits.

Legend:
Test in all cases: log2 fold change, soluble protein after heating vs DMSO (PISA); higher = thermal stabilisation; K562 cells, 10 uM, 30 min; active = over 0.2 and 3.5 SD of the protein, either way, in both replicates (recomputed)
IRAK-1-4 Inhibitor I = compound: C1COCCN1CCN2C3=CC=CC=C3N=C2NC(=O)C4=CC(=CC=C4)[N+](=O)[O-] [IRAK-1-4 Inhibitor I]
Procedure, shortened: (§1)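 K562 cells at 2×10^6 cells/mL were treated with 10 μM compound for 30 min. Aliquots were heated for 3 min across 48°C-58°C, pooled, and extracted in PBS with 0.5% NP-40 at 4°C; soluble protein was the supernatant after 21,000xg for 90 min. Soluble protein was quantified by TMTpro 16plex LC-MS/MS with channel sums equalised, and reported as log2 fold change in thermal stability against DMSO controls, with values from duplicates.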

ibrutinib = compound: C=CC(=O)N1CCC[C@@H](n2nc(-c3ccc(Oc4ccccc4)cc3)c3c(N)ncnc32)C1 [ibrutinib]
Procedure, shortened: as §1

[1] = compound: CC(=O)c1cnc2ccc(-c3cc(Cl)c(O)c(Cl)c3)nc2c1N[C@H]1CC[C@H](CN(C)C)CC1
Procedure, shortened: as §1

ralimetinib = compound: CC(C)(C)Cn1c(N)nc2ccc(-c3[nH]c(C(C)(C)C)nc3-c3ccc(F)cc3)nc21 [ralimetinib]
Procedure, shortened: as §1

[2] = compound: CC(C)(O)CC(=O)NCCn1ccc2ncnc(Nc3ccc(Oc4cccc(C(F)(F)F)c4)c(Cl)c3)c21
Procedure, shortened: as §1

[3] = compound: CC(C)C1=C2N=C(C=C(N2N=C1)NCC3=CC=CC=C3)NCCCCCCN
Procedure, shortened: as §1

[4] = compound: CC(C)C[C@@H](C=O)NC(=O)[C@H](CC(C)C)NC(=O)[C@H](CC(C)C)NC(=O)OCc1ccccc1
Procedure, shortened: as §1

pinometostat = compound: CC(C)N(C[C@H]1O[C@@H](n2cnc3c(N)ncnc32)[C@H](O)[C@@H]1O)[C@H]1C[C@@H](CCc2nc3cc(C(C)(C)C)ccc3[nH]2)C1 [pinometostat]
Procedure, shortened: as §1

[5] = compound: CC1=C(C(CC(=O)N1)C2=CC=C(C=C2)C(F)(F)F)C(=O)NC3=C(C=C4C(=C3)C=NN4)F
Procedure, shortened: as §1

[6] = compound: CC1=C(C2=C(C=C1)C(=O)C3=CC=CC=C3N2CCCN)C
Procedure, shortened: as §1

[7] = compound: CC1=C(C=C(C=C1)NC(=O)C2=CC(=CC=C2)C(C)(C)C#N)NC3=CC4=C(C=C3)N=CN(C4=O)C
Procedure, shortened: as §1

[8] = compound: CC1=C(C=C(C=C1)NC(=O)C2=CC(=CC=C2)N(C)C)NC(=O)C3=CC=C(C=C3)O
Procedure, shortened: as §1

[9] = compound: CC1=CC=C(C=C1)SC2=C3C=C(SC3=CN=C2)C(=O)N
Procedure, shortened: as §1

[10] = compound: CC1=NC(=CC=C1)C2=C(N=C(N2)C(C)(C)C)C3=CC4=NC=CN=C4C=C3
Procedure, shortened: as §1

Nexturastat A = compound: CCCCN(Cc1ccc(C(=O)NO)cc1)C(=O)Nc1ccccc1 [Nexturastat A]
Procedure, shortened: as §1

vemurafenib = compound: CCCS(=O)(=O)Nc1ccc(F)c(C(=O)c2c[nH]c3ncc(-c4ccc(Cl)cc4)cc23)c1F [vemurafenib]
Procedure, shortened: as §1

[11] = compound: CCCS(=O)(=O)Nc1ccc(F)c(C(=O)c2c[nH]c3ncc(Cl)cc23)c1F
Procedure, shortened: as §1

[12] = compound: CCCc1cc(C)[nH]c(=O)c1CNC(=O)c1cc(-c2ccnc(N3CCN(C)CC3)c2)cc2c1cnn2C(C)C
Procedure, shortened: as §1

givinostat = compound: CCN(CC)Cc1ccc2cc(COC(=O)Nc3ccc(C(=O)NO)cc3)ccc2c1 [givinostat]
Procedure, shortened: as §1

barasertib = compound: CCN(CCCOc1ccc2c(Nc3cc(CC(=O)Nc4cccc(F)c4)[nH]n3)ncnc2c1)CCOP(=O)(O)O [barasertib]
Procedure, shortened: as §1

Measured: log2 fold change

OTUD6B (UniProt Q8N6M0)
Sequence of UniProt Q8N6M0 (Q8N6M0 whole entry, looked up): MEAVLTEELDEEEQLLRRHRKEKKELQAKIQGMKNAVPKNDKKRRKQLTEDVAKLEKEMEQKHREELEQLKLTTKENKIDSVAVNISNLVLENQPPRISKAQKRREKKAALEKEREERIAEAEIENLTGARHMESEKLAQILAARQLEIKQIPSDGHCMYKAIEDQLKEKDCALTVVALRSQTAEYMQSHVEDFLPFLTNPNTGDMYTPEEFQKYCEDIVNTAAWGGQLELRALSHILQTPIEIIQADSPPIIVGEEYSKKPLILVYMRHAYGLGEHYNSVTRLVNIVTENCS
active: [3] -0.269
inactive: IRAK-1-4 Inhibitor I -0.046 | ibrutinib -0.017 | [1] -0.02 | ralimetinib 0.036 | [2] -0.049 | [4] 0.029 | pinometostat 0.053 | [5] 0.078 | [6] -0.015 | [7] 0.045 | [8] -0.002 | [9] 0.124 | [10] 0.007 | Nexturastat A 0.044 | vemurafenib 0.035 | [11] 0.14 | [12] 0.084 | givinostat -0.02 | barasertib 0.096

MRPS6 (UniProt P82932)
inactive: IRAK-1-4 Inhibitor I -0.193 | ibrutinib -0.007 | [1] -0.079 | ralimetinib 0.012 | [2] -0.158 | [3] -0.003 | [4] -0.009 | pinometostat -0.007 | [5] 0.003 | [6] -0.139 | [7] 0.081 | [8] -0.052 | [9] 0.006 | [10] 0.128 | Nexturastat A 0.076 | vemurafenib 0.1 | [11] 0.059 | [12] 0.062 | givinostat 0.037 | barasertib -0.017

NOLC1 isoform 2 (UniProt Q14978)
Sequence of UniProt Q14978 (Q14978 whole entry, looked up): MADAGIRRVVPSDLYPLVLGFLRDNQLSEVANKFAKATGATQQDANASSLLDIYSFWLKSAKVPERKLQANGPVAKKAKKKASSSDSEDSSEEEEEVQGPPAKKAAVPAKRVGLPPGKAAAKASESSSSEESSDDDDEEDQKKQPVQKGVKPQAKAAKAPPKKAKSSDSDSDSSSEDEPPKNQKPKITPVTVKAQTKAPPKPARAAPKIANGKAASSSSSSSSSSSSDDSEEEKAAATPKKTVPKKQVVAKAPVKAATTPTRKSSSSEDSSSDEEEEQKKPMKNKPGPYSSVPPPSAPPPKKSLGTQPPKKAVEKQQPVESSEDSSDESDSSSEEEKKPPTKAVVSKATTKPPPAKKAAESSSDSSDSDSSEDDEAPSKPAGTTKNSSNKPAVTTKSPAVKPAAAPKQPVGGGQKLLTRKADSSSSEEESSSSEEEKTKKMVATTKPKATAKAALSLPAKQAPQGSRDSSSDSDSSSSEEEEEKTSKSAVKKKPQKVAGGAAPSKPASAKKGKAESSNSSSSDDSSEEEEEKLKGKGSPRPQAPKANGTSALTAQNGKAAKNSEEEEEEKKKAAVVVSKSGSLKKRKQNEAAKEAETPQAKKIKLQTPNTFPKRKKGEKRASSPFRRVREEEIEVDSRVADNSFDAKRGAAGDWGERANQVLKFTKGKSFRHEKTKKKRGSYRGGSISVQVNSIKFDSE
inactive: IRAK-1-4 Inhibitor I -0.057 | ibrutinib -0.089 | ralimetinib 0.041 | [2] 0.021 | [3] -0.015 | [4] -0.086 | pinometostat -0.011 | [5] -0.023 | [7] -0.074 | [8] -0.004 | [9] -0.082 | [10] -0.051 | Nexturastat A 0.018 | vemurafenib -0.088 | [11] -0.032 | [12] 0.104 | givinostat 0.143 | barasertib -0.033
active: [1] -0.305 | [6] -1.4

OXSM (UniProt Q9NWU1)
Sequence of UniProt Q9NWU1 (Q9NWU1 whole entry, looked up): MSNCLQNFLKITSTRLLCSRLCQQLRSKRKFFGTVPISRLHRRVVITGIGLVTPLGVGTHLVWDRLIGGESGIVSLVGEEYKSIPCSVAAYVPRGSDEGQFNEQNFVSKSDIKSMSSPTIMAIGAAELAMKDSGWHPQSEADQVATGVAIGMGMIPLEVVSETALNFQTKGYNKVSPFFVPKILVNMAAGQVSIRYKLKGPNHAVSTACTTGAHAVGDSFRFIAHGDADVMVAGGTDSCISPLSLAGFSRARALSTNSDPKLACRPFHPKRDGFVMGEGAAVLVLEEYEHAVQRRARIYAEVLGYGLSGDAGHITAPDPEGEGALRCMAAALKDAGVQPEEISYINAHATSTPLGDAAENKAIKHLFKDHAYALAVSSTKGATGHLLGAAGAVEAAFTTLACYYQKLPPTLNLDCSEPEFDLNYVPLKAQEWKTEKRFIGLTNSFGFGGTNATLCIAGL
active: givinostat -0.234
inactive: IRAK-1-4 Inhibitor I 0.032 | ibrutinib 0.064 | [1] 0.017 | ralimetinib 0.008 | [2] 0.031 | [3] 0.041 | [4] -0.025 | pinometostat -0.067 | [5] -0.023 | [6] -0.011 | [7] -0.023 | [8] -0.057 | [9] 0.023 | [10] 0.003 | Nexturastat A -0.061 | vemurafenib 0.01 | [11] 0.045 | [12] -0.03 | barasertib -0.034

NFE2 (UniProt Q16621)
Sequence of UniProt Q16621 (Q16621 whole entry, looked up): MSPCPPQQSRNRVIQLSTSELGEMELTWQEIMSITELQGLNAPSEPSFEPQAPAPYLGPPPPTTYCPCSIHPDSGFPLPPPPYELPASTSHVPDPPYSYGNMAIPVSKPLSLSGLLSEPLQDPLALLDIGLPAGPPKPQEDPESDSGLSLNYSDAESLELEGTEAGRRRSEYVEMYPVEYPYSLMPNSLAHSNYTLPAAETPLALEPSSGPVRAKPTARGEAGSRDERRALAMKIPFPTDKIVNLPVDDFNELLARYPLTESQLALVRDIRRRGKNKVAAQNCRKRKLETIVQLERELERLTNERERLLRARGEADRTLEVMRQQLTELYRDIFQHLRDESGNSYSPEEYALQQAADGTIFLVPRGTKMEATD
active: [6] -0.285
inactive: IRAK-1-4 Inhibitor I 0.053 | ibrutinib -0.039 | [1] 0.016 | ralimetinib -0.06 | [2] 0.01 | [3] -0.119 | [4] 0.184 | pinometostat -0.001 | [5] 0.037 | [7] -0.09 | [8] 0.064 | [9] 0.017 | [10] 0.034 | Nexturastat A 0.044 | vemurafenib -0.087 | [11] 0.043 | [12] -0.009 | givinostat 0.087 | barasertib -0.003

MTHFD1 (UniProt P11586)
Sequence of UniProt P11586 (P11586 whole entry, looked up): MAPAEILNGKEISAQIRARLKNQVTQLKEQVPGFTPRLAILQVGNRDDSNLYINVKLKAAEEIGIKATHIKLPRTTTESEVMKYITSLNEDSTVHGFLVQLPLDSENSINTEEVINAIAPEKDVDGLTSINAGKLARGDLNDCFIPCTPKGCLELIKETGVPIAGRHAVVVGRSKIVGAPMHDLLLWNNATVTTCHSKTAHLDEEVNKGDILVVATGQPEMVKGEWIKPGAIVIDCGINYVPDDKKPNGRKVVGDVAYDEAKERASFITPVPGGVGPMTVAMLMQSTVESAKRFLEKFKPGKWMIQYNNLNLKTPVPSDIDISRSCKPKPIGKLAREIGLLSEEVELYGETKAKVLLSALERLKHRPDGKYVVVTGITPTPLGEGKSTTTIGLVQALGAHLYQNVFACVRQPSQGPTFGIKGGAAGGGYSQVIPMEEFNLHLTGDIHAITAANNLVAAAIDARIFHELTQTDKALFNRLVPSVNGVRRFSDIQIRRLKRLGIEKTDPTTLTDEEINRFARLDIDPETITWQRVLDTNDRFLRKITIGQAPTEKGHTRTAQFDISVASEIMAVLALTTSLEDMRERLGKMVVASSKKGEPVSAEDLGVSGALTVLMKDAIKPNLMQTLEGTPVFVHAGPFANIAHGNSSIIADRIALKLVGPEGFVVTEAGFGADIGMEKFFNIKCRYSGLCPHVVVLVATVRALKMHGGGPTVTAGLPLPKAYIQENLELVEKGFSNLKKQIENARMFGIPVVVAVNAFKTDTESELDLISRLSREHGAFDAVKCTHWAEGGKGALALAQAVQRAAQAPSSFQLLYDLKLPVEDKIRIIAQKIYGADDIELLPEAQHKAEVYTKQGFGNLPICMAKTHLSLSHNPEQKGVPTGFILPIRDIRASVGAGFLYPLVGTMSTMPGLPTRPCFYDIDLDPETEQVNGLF
inactive: IRAK-1-4 Inhibitor I 0.01 | ibrutinib -0.014 | [1] -0.068 | ralimetinib -0.001 | [2] -0.082 | [3] -0.102 | [4] -0.005 | pinometostat -0.034 | [5] -0.023 | [6] 0.073 | [7] 0.052 | [8] -0.026 | [9] 0.003 | [10] 0.042 | Nexturastat A -0.046 | vemurafenib 0.06 | [11] 0.046 | [12] -0.013 | givinostat 0.048 | barasertib 0.038

NIPSNAP2 (UniProt O75323)
inactive: IRAK-1-4 Inhibitor I 0.018 | ibrutinib 0.115 | [1] -0.084 | ralimetinib -0.054 | [2] 0.049 | [3] 0.014 | [4] -0.015 | pinometostat -0.034 | [5] 0.002 | [6] 0.031 | [7] 0.06 | [8] -0.044 | [9] 0.055 | [10] 0 | Nexturastat A -0.072 | vemurafenib 0.06 | [11] 0.029 | [12] 0.007 | givinostat -0.081 | barasertib 0.019

MRPS9 (UniProt P82933)
active: [6] -0.243
inactive: IRAK-1-4 Inhibitor I -0.061 | ibrutinib 0.024 | [1] -0.022 | ralimetinib -0.023 | [2] 0.001 | [3] -0.059 | [4] 0.07 | pinometostat 0.018 | [5] -0.048 | [7] 0.053 | [8] -0.025 | [9] -0.029 | [10] 0.02 | Nexturastat A 0.057 | vemurafenib -0.043 | [11] 0.053 | [12] -0.019 | givinostat 0.026 | barasertib -0.043

NOP58 (UniProt Q9Y2X3)
Sequence of UniProt Q9Y2X3 (Q9Y2X3 whole entry, looked up): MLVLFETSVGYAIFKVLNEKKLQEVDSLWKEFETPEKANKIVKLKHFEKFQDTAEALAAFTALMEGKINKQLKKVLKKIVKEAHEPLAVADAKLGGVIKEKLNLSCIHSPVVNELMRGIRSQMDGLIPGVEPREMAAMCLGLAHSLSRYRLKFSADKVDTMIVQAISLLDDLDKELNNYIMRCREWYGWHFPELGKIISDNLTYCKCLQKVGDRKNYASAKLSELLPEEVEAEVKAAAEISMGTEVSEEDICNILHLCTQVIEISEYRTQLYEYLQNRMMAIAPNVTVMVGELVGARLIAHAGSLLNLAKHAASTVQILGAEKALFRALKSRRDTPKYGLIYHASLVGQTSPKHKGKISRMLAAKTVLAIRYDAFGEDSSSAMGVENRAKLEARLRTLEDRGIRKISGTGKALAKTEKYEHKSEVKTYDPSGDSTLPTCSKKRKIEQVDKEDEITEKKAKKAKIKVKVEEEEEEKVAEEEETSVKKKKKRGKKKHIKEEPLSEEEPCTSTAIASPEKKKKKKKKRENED
inactive: IRAK-1-4 Inhibitor I -0.06 | ibrutinib 0.039 | [1] -0.117 | ralimetinib -0.008 | [2] 0.06 | [3] 0.052 | [4] 0.117 | pinometostat 0.128 | [5] -0.035 | [6] -0.029 | [7] -0.055 | [8] -0.012 | [9] -0.058 | [10] -0.073 | Nexturastat A 0.161 | vemurafenib 0.046 | [11] 0.041 | [12] 0.081 | givinostat 0.072 | barasertib -0.075

NEDD4 isoform 4 (UniProt P46934)
Sequence of UniProt P46934 (P46934 whole entry, looked up): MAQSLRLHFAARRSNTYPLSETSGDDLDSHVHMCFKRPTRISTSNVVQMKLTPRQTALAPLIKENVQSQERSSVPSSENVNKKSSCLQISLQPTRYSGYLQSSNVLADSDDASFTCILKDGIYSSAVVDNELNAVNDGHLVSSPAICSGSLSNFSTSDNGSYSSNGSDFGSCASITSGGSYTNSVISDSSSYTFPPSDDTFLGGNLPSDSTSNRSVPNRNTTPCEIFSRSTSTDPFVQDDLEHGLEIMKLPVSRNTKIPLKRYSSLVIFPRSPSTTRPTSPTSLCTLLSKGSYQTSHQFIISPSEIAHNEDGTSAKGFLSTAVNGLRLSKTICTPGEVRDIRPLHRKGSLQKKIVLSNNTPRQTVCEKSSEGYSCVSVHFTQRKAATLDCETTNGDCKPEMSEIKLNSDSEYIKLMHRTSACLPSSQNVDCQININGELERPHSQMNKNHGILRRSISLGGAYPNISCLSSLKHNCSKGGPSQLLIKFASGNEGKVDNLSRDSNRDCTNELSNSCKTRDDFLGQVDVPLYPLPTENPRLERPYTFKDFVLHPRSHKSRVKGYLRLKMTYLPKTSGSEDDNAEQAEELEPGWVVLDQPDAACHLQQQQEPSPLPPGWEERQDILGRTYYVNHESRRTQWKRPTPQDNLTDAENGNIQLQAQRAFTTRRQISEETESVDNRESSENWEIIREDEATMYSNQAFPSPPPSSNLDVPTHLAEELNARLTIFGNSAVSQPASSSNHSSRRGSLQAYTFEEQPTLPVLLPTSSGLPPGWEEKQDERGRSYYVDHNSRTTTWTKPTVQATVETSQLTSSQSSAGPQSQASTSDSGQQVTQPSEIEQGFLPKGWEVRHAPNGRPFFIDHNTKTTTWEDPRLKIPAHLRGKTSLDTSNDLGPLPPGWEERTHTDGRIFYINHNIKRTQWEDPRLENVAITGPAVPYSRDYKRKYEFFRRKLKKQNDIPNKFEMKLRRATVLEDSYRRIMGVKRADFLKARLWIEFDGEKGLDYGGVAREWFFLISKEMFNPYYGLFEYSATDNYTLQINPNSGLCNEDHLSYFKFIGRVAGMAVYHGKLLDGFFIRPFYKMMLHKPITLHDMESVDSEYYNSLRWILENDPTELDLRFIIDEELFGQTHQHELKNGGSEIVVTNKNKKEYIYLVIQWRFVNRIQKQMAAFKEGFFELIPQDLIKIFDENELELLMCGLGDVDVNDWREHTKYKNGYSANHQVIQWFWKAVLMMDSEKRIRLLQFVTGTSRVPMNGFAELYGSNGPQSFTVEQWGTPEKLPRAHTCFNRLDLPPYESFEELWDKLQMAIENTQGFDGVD
inactive: IRAK-1-4 Inhibitor I 0.002 | ibrutinib -0.038 | [1] 0.02 | ralimetinib -0.014 | [2] -0.027 | [3] -0.124 | [4] 0.019 | pinometostat -0.03 | [5] -0.025 | [6] -0.065 | [7] -0.069 | [8] -0.011 | [9] -0.025 | [10] 0.047 | Nexturastat A -0.04 | vemurafenib 0.029 | [11] 0.026 | [12] 0.026 | givinostat 0.018 | barasertib 0.009

NME1 isoform 2 (UniProt P15531)
Sequence of UniProt P15531 (P15531 whole entry, looked up): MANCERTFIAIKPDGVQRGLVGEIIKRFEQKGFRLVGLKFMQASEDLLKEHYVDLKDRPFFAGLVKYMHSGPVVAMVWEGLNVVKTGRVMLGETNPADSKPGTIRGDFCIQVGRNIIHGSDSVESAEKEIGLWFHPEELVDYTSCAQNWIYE
inactive: IRAK-1-4 Inhibitor I 0.021 | ibrutinib 0.107 | [1] -0.007 | ralimetinib -0.035 | [2] 0.03 | [3] 0.041 | [4] 0.032 | pinometostat -0.017 | [5] -0.192 | [6] 0.038 | [7] -0.054 | [8] 0.047 | [9] 0.029 | [10] -0.006 | Nexturastat A -0.067 | vemurafenib -0.003 | [11] -0.045 | [12] -0.092 | givinostat -0.07 | barasertib -0.108

NMU (UniProt P48645)
Sequence of UniProt P48645 (P48645 whole entry, looked up): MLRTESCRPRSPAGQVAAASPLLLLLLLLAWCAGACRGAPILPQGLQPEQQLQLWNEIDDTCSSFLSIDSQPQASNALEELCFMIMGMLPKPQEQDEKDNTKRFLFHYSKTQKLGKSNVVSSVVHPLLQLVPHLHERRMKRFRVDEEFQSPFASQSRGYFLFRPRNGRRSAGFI
active: [10] 0.411
inactive: IRAK-1-4 Inhibitor I -0.052 | ibrutinib 0.027 | [1] 0.034 | ralimetinib 0.063 | [2] 0.011 | [3] 0.123 | [4] 0.313 | pinometostat -0.106 | [5] 0.03 | [6] -0.174 | [8] -0.052 | [9] 0.09 | Nexturastat A 0.283 | vemurafenib 0.067 | [11] -0.127 | givinostat 0.001 | barasertib 0.002
